Data reported in the supplement of paper PMC6555819.

What was measured:
Assay in all cases: PBM binding z-score (relative to random genomic background probes); higher = stronger binding; sequences stand for … in GC…GCGATTGACAGCGTAGAATGAAGG
[1] = test system: FXR:RXRa (NR concentration 270 nM, RXRa partner concentration 90 nM)
Summary of the method: (§1)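 For binding z-scores, the reference was random background probes on custom Agilent 4×180K protein-binding microarrays. These arrays were incubated 1 h with ligand-free nuclear receptor dimers in PBS pH 7.4, 2% milk, 0.02% Triton X-100, 1 mM DTT, 0.2 mg/mL BSA and 0.4 mg/ml salmon testes DNA. Fluorescence was scanned after antibody detection of each partner (one per run) and regression-normalized.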

[2] = test system: LXRa:RXRa (NR concentration 270 nM, RXRa partner concentration 90 nM)
Summary of the method: as §1

[3] = test system: LXRa homodimer (NR concentration 270 nM)
Summary of the method: as §1

[4] = test system: LXRb:RXRa (NR concentration 270 nM, RXRa partner concentration 90 nM)
Summary of the method: as §1

[5] = test system: LXRb homodimer (NR concentration 270 nM)
Summary of the method: as §1

[6] = test system: PPARa:RXRa (NR concentration 270 nM, RXRa partner concentration 90 nM)
Summary of the method: as §1

[7] = test system: PPARg:RXRa (NR concentration 180 nM, RXRa partner concentration 90 nM)
Summary of the method: as §1

[8] = test system: PPARg:RXRa 270nM:90nM, anti-RXR (NR concentration 270 nM, RXRa partner concentration 90 nM)
Summary of the method: as §1

[9] = test system: PPARg:RXRa 30nM:10nM, anti-RXR (NR concentration 30 nM, RXRa partner concentration 10 nM)
Summary of the method: as §1

[10] = test system: PPARg:RXRa 90nM:30nM, anti-RXR (NR concentration 90 nM, RXRa partner concentration 30 nM)
Summary of the method: as §1

[11] = test system: PPARg:RXRa DBDmut IVT, anti-RXR (DBD mutation: RXRa K156A/R161A, NR concentration 270 nM, RXRa partner concentration 90 nM)
Summary of the method: as §1

[12] = test system: PPARg:RXRa IVT, anti-PPARg (NR concentration 270 nM, RXRa partner concentration 90 nM)
Summary of the method: as §1

[13] = test system: PPARg DBDmut:RXRa IVT, anti-PPARg (DBD mutation: PPARg1 K132A/R137A, NR concentration 270 nM, RXRa partner concentration 90 nM)
Summary of the method: as §1

[14] = test system: PPARg DBDmut IVT, anti-PPARg (DBD mutation: PPARg1 K132A/R137A, NR concentration 270 nM)
Summary of the method: as §1

[15] = test system: PPARg homodimer (NR concentration 180 nM)
Summary of the method: as §1

[16] = test system: PXR:RXRa (NR concentration 270 nM, RXRa partner concentration 90 nM)
Summary of the method: as §1

[17] = test system: PXR homodimer (NR concentration 270 nM)
Summary of the method: as §1

[18] = test system: RARa:RXR (NR concentration 270 nM, RXRa partner concentration 90 nM)
Summary of the method: as §1

[19] = test system: RARa homodimer (NR concentration 270 nM)
Summary of the method: as §1

[20] = test system: RARb:RXRa (NR concentration 270 nM, RXRa partner concentration 90 nM)
Summary of the method: as §1

Sequence	PBM binding z-score [1]	PBM binding z-score [2]	PBM binding z-score [3]	PBM binding z-score [4]	PBM binding z-score [5]	PBM binding z-score [6]	PBM binding z-score [7]	PBM binding z-score [8]	PBM binding z-score [9]	PBM binding z-score [10]	PBM binding z-score [11]	PBM binding z-score [12]	PBM binding z-score [13]	PBM binding z-score [14]	PBM binding z-score [15]	PBM binding z-score [16]	PBM binding z-score [17]	PBM binding z-score [18]	PBM binding z-score [19]	PBM binding z-score [20]
CCTTACGGGTCACGAGGTTATAGCCCGACGAGCG	6.99	4.42	0.302	3.77	-0.0981	6.03	7.34	6.97	3.33	5.71	3.74	5.56	0.959	1.66	3.14	4.59	-0.00848	6.27	0.153	4.74
GCGACTGGGGCATCAGCAGGTTACTATAACTTAA	0.0216	-0.0377	-0.448	0.689	-0.343	1.27	0.884	1.05	-0.238	0.594	4.13	3.05	-0.371	-0.562	-0.0326	-0.0216	-0.178	0.369	-0.337	0.825
ATATGTAGGTTAAGGGTCATTCAAGTTGGTTCGC	5.1	5.2	2.81	4.68	1.33	6.53	11.5	9.66	9.8	10.8	7.49	7.7	1.56	1.82	3.15	5.92	1.73	5.73	1.9	3.79
CCTCGGAGGACAACAGGAGGTCAGCGCTGCCAGA	1.63	2.48	1.84	1.66	-0.537	2.37	0.445	0.734	-0.791	0.307	0.165	0.649	-1.42	-1.72	2.38	2.56	0.451	2.71	0.815	3.27
CGTCAAAGTTCCACTAAGGTAACGTAAAGCACGC	0.0989	-0.0438	-0.0633	0.0124	0.0274	0.268	0.459	0.573	-0.0574	0.281	0.458	0.925	-0.504	0.445	0.404	0.17	0.428	2.22	0.139	0.704
CTCGAAAGGTCTGTTGAGGTGAGTATACGGATAA	0.57	-0.177	-0.581	-0.275	-0.339	0.697	-0.00878	0.182	-0.0313	0.242	-0.464	0.358	0.678	0.237	0.0956	0.48	-0.39	1.61	-0.325	1.47
CCAGACAGGAGAGAAGGTAACTCAGCCTCGATTA	-0.282	-0.227	-0.0445	0.0989	0.0914	-0.133	0.348	-0.148	0.0221	-0.398	-0.43	-0.372	-0.415	-0.373	0.786	-0.0804	0.0829	-0.197	0.0212	-0.091
TGAATGAGGTTATATGATCAGGGAACGTTGCAAA	1.85	1.48	-0.0351	1.25	0.134	2.97	1.44	1.76	1.05	1.45	1.01	1.63	0.22	0.825	0.489	1.04	0.00293	1.77	0.606	1.26
GTTTGTAGATCAAGGTTAAGAAAGACTAAGCTAA	0.943	1.64	0.556	0.954	0.547	1.84	1.93	2.88	1.48	2.65	1.8	1.93	1.34	0.524	1.43	0.822	1.11	1.21	2.12	1.24
AAAACGAGGGCACGCTGAGTTGATAGCAGAGTAG	0.97	0.877	-0.416	0.344	-0.954	2.42	2.99	2.58	0.579	1.87	5.62	5.01	-0.17	0.145	0.283	1.5	0.139	0.828	-0.23	2.65
GCTAGTTGGCCAGTAAAAGGTCACACACCGGTCG	2.93	4.16	3.87	4.02	0.221	4.29	1.91	3.48	1.25	2.46	0.354	1.78	-0.104	-0.574	3.08	4.62	0.59	5.25	0.379	4.07
TCCATTAGTTGAAGGGCAACCGACGAGTCCGTTT	1.27	1.35	0.397	1.23	0.255	1.18	0.134	2.23	3.64	3.02	2.37	0.637	0.0905	0.783	1.13	1.16	0.683	0.989	0.466	1.86
TCTTGTAGATCAGCAGGTTCAGAAAGCTGGCCAA	-0.19	0.323	-0.435	0.265	-0.738	0.609	-0.665	1.1	2.02	1.52	1.4	0.189	-0.291	-0.791	-0.268	0.644	-0.241	0.455	-0.229	0.0377
CGAACTAGGTCACTGACAGGACAGTGAATAGTAA	3.05	2.26	-0.0136	1.64	-0.225	4.7	7.95	6.65	3.86	6.09	8.19	8.43	0.923	0.583	1.33	1.1	-0.168	1.94	-0.0785	3.9
ATCTCGAGGTAAAGATAGTTCAGTGAATGCAAAT	0.198	5.34	0.132	1.62	0.118	0.727	0.145	0.25	0.14	0.23	-0.0258	0.54	0.0992	0.266	0.0262	2.22	0.66	0.499	-0.0875	0.896
TCATATAGGTAAACAGTTGAAAGTCCGTAAGTTA	1.56	1.2	0.508	1.15	0.267	1.76	1.53	2.91	3.95	3.49	4.45	3.32	1.41	0.905	1.35	1.03	0.634	1.35	1.47	0.681
CGAACTCGGTCAGAACAGGACAGTGAAGGATGAT	0.127	0.0151	0.0405	-0.32	-0.669	0.415	0.904	0.142	0.197	0.033	1.72	1.11	-0.0702	0.48	0.274	-0.108	-0.225	0.713	-0.378	1.55
CCAGACAGGTGAAATGTAACTCAGTCTGGTACGC	0.0255	-0.0223	-0.367	0.217	0.0964	0.949	1.12	1.5	0.324	1.07	1.56	0.99	-0.289	-0.0118	0.686	0.0204	-0.634	0.296	0.296	0.614
CAAACTAGGTCACCGGAAGGTAAAAGTCCGCATG	4.56	3.72	0.573	2.66	0.507	5.39	9.08	7.23	5.39	7.11	8.41	8.97	5.23	6.11	4.02	2.47	0.103	3.44	0.872	4.32
CATACAGGGTCAGATAGGCCAGAGTAGGGACGGC	4.34	3.14	0.146	2.31	0.65	4.26	3.15	2.6	0.58	1.71	0.492	2.13	1.29	1.07	2.72	2.05	0.241	2.94	0.209	3.55
GCTCGGAGGACAAGGTCAGAGCCTTGTCCGTAGA	2.67	2.08	-0.456	1.59	-0.419	2.91	0.887	2.22	-0.306	1.23	-0.797	1.42	-1	-0.556	0.956	1.46	-0.573	1.8	-0.489	3.49
TATACAGGGTCACAGGCCAGAGTACGAATGTCGA	7.56	5.94	2.06	4.84	2.2	6.06	8.05	6.76	3.77	5.75	2.88	5.43	2.95	3.73	3.45	4.32	0.522	5.21	1.31	4.8
GGAACGAGGGCAAGTTGATAGCGGAGTTTGATGG	0.772	0.00493	-0.352	0.246	-0.525	1.7	0.963	1.16	0.00794	0.229	3.78	2.64	-0.0734	-0.677	0.26	0.392	0.189	0.406	-0.36	2.53
ATCTCTAGGGAAAAGTTCAGTGAATCCCGAGGAT	-0.0297	0.401	0.405	0.302	0.328	2.67	4.59	5.66	3.84	5.64	-0.096	1.64	0.313	0.383	0.686	1.42	0.706	0.616	0.196	1.77
CGTCCACGGTCAGCAGGTCAGTGAAAGCGACGTG	0.822	0.439	-0.291	-0.097	-0.966	1.08	0.155	0.415	-0.695	-0.328	0.719	0.748	-0.923	-1.32	0.382	0.0662	-0.459	0.943	-0.66	3.25
GCTGCTAGGTCAACTGATGGTCCGCTAAAGCTCG	3.85	2.46	0.00165	1.92	-0.00733	3.41	2.32	2.97	0.463	1.97	4.62	3.92	-0.331	-0.853	0.857	0.939	-0.584	2.05	-0.897	4.04
